Screens from PubChem BioAssay.
Autofluor counter – counter-screen for toxin protease inhibitors: compound fluorescence; compound autofluorescence counterscreen, microsphere flow cytometry; hits give high values; fluorescence intensity (test concentration not listed); 360,000 compounds, 3.1% hits; AID 624483; in the data active = fluorescence intensity above about 16000; inconclusive = no clear call, values can overlap the other calls
Anthrax LF inh2 – anthrax lethal factor protease inhibition; 360,000 compounds, 0.12% hits; inhibition, % at 10 µM; AID 588501; multiplex microsphere protease cleavage assay, LF; P15917
Target sequence (P15917 whole entry, looked up): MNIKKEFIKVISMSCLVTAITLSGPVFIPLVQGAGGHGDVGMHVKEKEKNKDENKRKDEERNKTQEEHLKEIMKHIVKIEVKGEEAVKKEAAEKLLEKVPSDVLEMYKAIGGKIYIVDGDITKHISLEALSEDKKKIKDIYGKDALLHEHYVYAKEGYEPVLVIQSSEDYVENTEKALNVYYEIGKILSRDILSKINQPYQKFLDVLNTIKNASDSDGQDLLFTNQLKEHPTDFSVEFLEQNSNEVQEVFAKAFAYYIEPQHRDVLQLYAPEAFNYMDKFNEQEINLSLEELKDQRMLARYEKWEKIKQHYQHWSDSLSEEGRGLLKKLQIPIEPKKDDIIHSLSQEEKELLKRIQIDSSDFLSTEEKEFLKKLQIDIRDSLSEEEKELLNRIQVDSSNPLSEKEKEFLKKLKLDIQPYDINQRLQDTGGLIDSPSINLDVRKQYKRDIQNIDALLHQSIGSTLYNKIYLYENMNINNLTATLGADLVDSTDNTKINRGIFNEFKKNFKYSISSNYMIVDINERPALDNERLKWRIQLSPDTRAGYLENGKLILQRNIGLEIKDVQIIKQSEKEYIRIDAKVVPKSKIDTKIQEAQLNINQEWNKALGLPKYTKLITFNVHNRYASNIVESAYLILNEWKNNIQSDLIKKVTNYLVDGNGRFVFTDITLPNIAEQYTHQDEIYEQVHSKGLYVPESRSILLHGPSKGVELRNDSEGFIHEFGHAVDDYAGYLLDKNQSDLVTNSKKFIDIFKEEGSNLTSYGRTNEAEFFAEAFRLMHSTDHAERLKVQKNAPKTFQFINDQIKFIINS
BoNT-F LC inh – BoNT F light chain protease inhibition; 360,000 compounds, 0.22% hits; inhibition, % at 10 µM; AID 588497; Multiplex microsphere protease cleavage assay, flow cytometry; in the data active = inhibition above about 35%, passing the limit was not always enough; inconclusive = no clear call, values can overlap the other calls
BoNT-A LC inh2 – BoNT A light chain protease inhibition | 360,000 compounds, 0.17% hits | multiplex microsphere protease substrate cleavage, flow cytometry | inhibition, % at 10 µM
Hits are given with their value; - = inactive; ? = inconclusive. Rows were chosen to be rich in hits. Some 3.5% of all compounds tested hit in one or more screens of this group. Cut-off read from the data, not from the text of the source, unless noted: active = inhibition above about 30%; inconclusive = no clear call, values can overlap the other calls; inactive = below that.

SMILES	Autofluor counter	Anthrax LF inh2	BoNT-F LC inh	BoNT-A LC inh2
Cc1cc2cc(CNC(=O)C3CC3)ccc2n1C	-	-	-	-
O=C(Nc1nnc(-c2ccccc2)s1)c1cccc(S(=O)(=O)N2CCOCC2)c1	-	-	-	-
Cc1ccc2c(c1)N(CC(=O)N1CCc3ccccc3C1)C(=O)CO2	21837	-	-	-
COc1ccccc1COCC(O)CNCC1(N2CCCCC2)CCCCC1 (stereo not drawn)	22309	-	-	-
Cc1cc(NC(=O)CN(C)S(=O)(=O)c2cnc[nH]2)ccc1Br	-	-	-	-
CS(=O)(=O)N1CCN(C(=O)Cc2cccs2)CC1	16441	-	-	?
O=C(NCCCCNC(=O)C1CCCC1)C1CCCC1	22858	-	-	-
O=c1[nH]c(=O)n(-c2ccc(F)cc2)c2c1C(C(F)(F)F)(C(F)(F)F)N=C(c1ccc(F)cc1)N2	-	-	-	-
O=C(Cc1cccs1)N1CCN(S(=O)(=O)c2ccc(Br)cc2)CC1	-	-	-	-
Cc1cccc(C(=O)NCCN2CCCC2)c1	20070	-	-	-
CCCCn1c(O)c(C(CC)=Nc2ccc(OCC)cc2)c(=O)[nH]c1=O	16712	-	-	-
CCOC(=O)CN(C(=O)CSc1nnc(CNc2ccc(C)cc2C)o1)c1ccccc1	21560	-	-	-
Cc1ccccc1NC(=O)C1CC(Cl)=CCC1C(=O)O (stereo not drawn)	21780	-	-	-
CCCc1cc(C(=O)OC)c(NC(=O)CCCC(=O)O)s1	-	-	-	-
O=[N+]([O-])c1cccnc1N1CCCCC1	22095	-	-	-
COC(=O)Cn1ccc2cc(S(=O)(=O)N3CCCCC3)ccc21	?	-	-	-
O=C(CN1CCN(c2ccccn2)CC1)Nc1ccc(F)cc1F	-	-	-	-
CC1CCN(S(=O)(=O)c2ccc3c(c2)c(=O)c(C(=O)NC2CCCC2)cn3C)CC1	20721	-	-	?
Cc1cc(C)n(CCCNC(=O)c2ccc(S(=O)(=O)NCc3ccco3)cc2)n1	21580	-	-	?
C/C(N)=C(/C#N)C(=O)CSc1cc(Cl)ccc1Cl	-	-	-	-
O=C(Nc1ccon1)c1ccc(Cl)s1	17115	-	-	?
O=C1OCc2cc(NC(=O)C3CCCO3)ccc21 (stereo not drawn)	?	?	-	?
CCc1nnc(NC(=O)C2CCCN(c3nc4ccccc4s3)C2)s1 (stereo not drawn)	19697	-	-	-
COc1cc(CNC[C@H]2O[C@@H](n3cnc(C(N)=O)n3)[C@H](O)[C@@H]2O)ccc1OCc1cccc(Cl)c1	-	-	-	-
N#Cc1ccccc1Cn1c(-c2cscn2)nc2ccccc21	22811	-	-	?
SMILES	Autofluor counter	Anthrax LF inh2	BoNT-F LC inh	BoNT-A LC inh2
NC(=O)C1CCN(CC(O)COCc2ccccc2Cl)CC1 (stereo not drawn)	-	-	-	-
CCSC1=C(C#N)C2(CCCCC2)C(C#N)C(=O)N1 (stereo not drawn)	20210	-	-	?
COc1ccc2c(c1)SCC(=O)N2C	21232	-	-	-
CC(Oc1ccc(Cl)cc1Cl)c1nc(-c2ccc(NC(=O)c3ccncc3)cc2)no1 (stereo not drawn)	21041	-	-	-
N#Cc1nc(Cc2cccc3ccccc23)oc1NCc1ccco1	22710	-	-	-
Cc1cc(C)c2c(=O)[nH]c(SCC(=O)N3CCOCC3)nc2n1	-	-	-	-
CC(=O)Oc1ccc2c(c1)Oc1cc(OC(C)=O)ccc1C21OC(=O)c2ccccc21	17180	-	-	-
O=C(c1ccc(F)cc1)N1CCC(N2CCOCC2)CC1	-	-	-	-
COc1cc2c(cc1OC)C(NNC(=O)c1ccc(Br)o1)=NC(C)(C)C2	-	-	-	-
NC(=O)c1cc(Cl)ccc1OCC(=O)NC1CC1	-	-	-	-
COc1ccc(-c2nnc(SC(C)C(=O)Nc3nccs3)n2Cc2ccccc2)cc1OC (stereo not drawn)	20588	-	-	-
CS(=O)(=O)Nc1ccc(C(=O)N2CCN(c3ccccc3)CC2)cc1	22316	-	-	-
O=C(Nc1cccc(S(=O)(=O)N2CCCC2)c1)c1cccc(S(=O)(=O)N2CCOCC2)c1	-	-	-	-
Cc1ccc(S(=O)(=O)N(CCC(=O)NCC(c2ccccc2)N(C)C)c2ccccc2)cc1 (stereo not drawn)	-	-	-	-
COc1ccc(CCN2CC(C(=O)NC3CCOCC3)CCC2=O)cc1 (stereo not drawn)	-	-	-	-
O=C(Nc1ccccc1Cl)C1CC(=O)N(c2ccccc2)C1 (stereo not drawn)	-	-	-	-
O=C(Nc1ccc2c(c1)OCCO2)c1cccc(S(=O)(=O)N2CCCCC2)c1	21092	-	-	?
COc1ccc(C(=O)Nc2ccccc2-c2nnn(CC(=O)Nc3ccc4c(c3)OCCO4)n2)cc1	20699	-	-	-
CCCC(=O)Nc1c2c(nn1-c1ccc(OC)cc1)CS(=O)(=O)C2	19921	-	-	-
Cc1ccc(C=Nc2ccccc2C(N)=O)s1	-	-	-	-
N=c1n(CCN2CCCC2)c2ccccc2n1CC(O)c1ccco1 (stereo not drawn)	21466	-	-	-
Cc1oc2c(C)c(O)ccc2c(=O)c1-c1ccc2ccccc2n1	19935	-	-	-
O=C(NCN1CCc2ccccc2C1)c1ccccc1	17046	-	-	-
COC(=O)c1sc2ccccc2c1N	-	-	-	-
CCOc1ccc(OCC)c(NC(=O)CSc2nc3ccccc3c(=O)n2C)c1	22042	-	-	-
SMILES	Autofluor counter	Anthrax LF inh2	BoNT-F LC inh	BoNT-A LC inh2
O=C(CSc1nn(-c2ccccc2)c(=S)s1)Nn1cnnc1	-	-	-	-
Cc1ccc(SC(C)C(=O)Nc2cccc(N(C)S(C)(=O)=O)c2)cc1 (stereo not drawn)	19657	-	-	-
O=C(c1ccc(Cl)cc1)c1oc2ccccc2c1CS(=O)c1ccccc1 (stereo not drawn)	20280	-	-	-
CNC(=O)C(=O)Nc1nc(C23CC4CC(CC(C4)C2)C3)cs1	-	-	-	-
CCC(C)Nc1nc2c(C)cccn2c(=O)c1C=Nc1ccc(OC)cc1 (stereo not drawn)	-	-	-	-
CC1CN(C2CCN(C(=O)c3ccccc3)CC2)CC(C)O1 (stereo not drawn)	16799	-	-	-
Cc1ccc2c(c1)C(c1ccc(F)cc1)N(C(=O)c1ccccc1Br)CC(=O)N2 (stereo not drawn)	-	-	-	-
CCOC(=O)/C(=C\C=C1/Sc2cc(OCC)c(OCC)cc2N1CC)C(C)=O	33036	-	48.9	-
CCOc1cc(C)c(-c2onc(C(F)(F)F)c2-c2csc(C)n2)c(O)c1	22729	-	-	-
CCOc1ccccc1NC(=O)CSc1nnnn1C1CCCC1	-	-	-	-
O=S(=O)(N=S(N1CCCCC1)N1CCCCC1)c1ccccc1	19826	-	-	?
COc1ccc(Cc2nc3ccc(S(=O)(=O)N4CCOCC4)cc3[nH]2)cc1OC	24349	-	-	-
Cn1c(=O)c2ncn(CC(=O)NCCOc3ccccc3)c2n(C)c1=O	-	-	-	-
O=C(O)CCCCCNC(=O)c1ccc(C(=O)NCCCCCC(=O)O)cc1	-	-	-	-
COC(=O)c1ccccc1N=Nc1c(C)n[nH]c1C	-	-	?	?
CCCNC(=O)C1(C)CCCN(C(=O)c2ccccc2OC)C1 (stereo not drawn)	-	-	-	-
COC(CNC(=O)c1ccc(CS(=O)(=O)c2c(Cl)cccc2Cl)o1)OC	-	-	-	-
Cc1ccc(C(=O)O/N=C(\N)c2cccc([N+](=O)[O-])c2)cc1	19951	-	-	-
